The source of these data is PubChem BioAssay AID504332 (National Center for Advancing Translational Sciences (NCATS), 2011).

Structures are written as SMILES. Out of some 350,000 compounds screened, about 31,000 (8.9%) were called active. Roughly 15% stayed inconclusive and do not appear here. The sample holds actives, similar compounds and a random draw of the others, so the mix is not that of the screen. A number with no mark means an inactive call. Calls follow the shape of the dose curve; as a rule, active = well fitted inhibition curve with a large enough effect; inconclusive = small, poorly fitted or top-dose-only effect; inactive = no such curve, though single readings can be large or run the other way.
% is scaled to controls: 0 for no effect and ±100 for the full control effect; potency is read from the fitted curve at half-maximal effect.

In the assay the target is Histone-lysine N-methyltransferase EHMT2 (Homo sapiens) (UniProt Q96KQ7). The assay can be described thus: qHTS Assay for Inhibitors of Histone Lysine Methyltransferase G9a. Also: nearly all actives have a fitted effect of over 75% in size. Particulars: G9a H3K9 monomethylation, AlphaScreen, 2 h; series mostly up to 59 µM; activity, negative = inhibition: at the top concentration. An outline of the steps: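 G9a (20 nM) preincubated 15 min RT with compounds, then 500 nM biotinylated H3K9 peptide and 20 uM SAM added; 2 h RT reaction. Monomethyl-H3K9 product detected by AlphaScreen with anti-H3K9me1 antibody, streptavidin donor and anti-rabbit IgG acceptor beads.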
Chain of Histone-lysine N-methyltransferase EHMT2 (Homo sapiens) (Q96KQ7 913-1193 limits assumed): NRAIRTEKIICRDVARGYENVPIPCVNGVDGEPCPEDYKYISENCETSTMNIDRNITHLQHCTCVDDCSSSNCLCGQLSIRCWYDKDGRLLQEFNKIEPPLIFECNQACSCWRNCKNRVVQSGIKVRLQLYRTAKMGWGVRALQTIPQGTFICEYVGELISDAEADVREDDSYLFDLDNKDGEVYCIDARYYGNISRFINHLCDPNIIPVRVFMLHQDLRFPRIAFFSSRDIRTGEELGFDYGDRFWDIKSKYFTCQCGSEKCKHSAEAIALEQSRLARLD
On to `CCOC(=O)c1cc(C(=O)Nc2ccc(S(=O)(=O)Nc3ccc(OC)cc3)cc2)nn1C`, for which the “activity, negative = inhibition” value was 2.94% [at 102 µM]. For `C=CCN1C(=O)C(O)(CC(=O)c2ccc(Cl)cc2)c2ccccc21` (configuration not stated), the Potency was 44.7 µM (active).

On to `CC(=O)N1CCc2cc(S(=O)(=O)NC3CCCCC3)ccc21`, for which the “activity, negative = inhibition” value was -3.98% [at 102 µM]. Same read-out and setting: for `Cc1cccc(-c2nnc(SCC(=O)N3CCCc4ccccc43)o2)c1` the value was 15.9%; for `COc1ccc(CCNC(=O)COc2ccc3c(c2)OCO3)cc1`, 13.4% [at 2.33 µM]; for `COc1ccc(OC)c(NC(=O)C2CCCN(S(=O)(=O)c3ccc4c(c3)CCCC(=O)N4)C2)c1` (configuration not stated), -27.3%. As to `C=C(C)CNc1cc(S(=O)(=O)N2CCOCC2)ccc1Oc1ccccc1`, the “activity, negative = inhibition” value was 21.5% [at 12.7 µM]. On to `Cc1ccc(C2Nc3cccc4cccc(c34)N2)cc1`, for which the Potency is 10 µM (active).

With `COc1ccc(S(=O)(=O)n2cnc3ccccc32)c(C)c1`, the “activity, negative = inhibition” value is 9.88% [at 102 µM]. For the compound `O=[N+]([O-])c1cc(Br)c(O)c(/C=N/Nc2nc3ccccc3s2)c1`, the activity, negative = inhibition was 115% [at 102 µM].

With `Cc1ccc(C)c(N2C(=O)N(Cc3c(F)cccc3Cl)c3ccccc3S2(=O)=O)c1`, the “activity, negative = inhibition” value was 0.542%.

On to `Cc1ccc(S(=O)(=O)c2nnn3c2nc(N2CCN(c4ccccc4F)CC2)c2cc(Cl)ccc23)cc1C`, for which the “activity, negative = inhibition” value was 7.4%. Consider `CCOC(=O)c1cc2ccccc2n1CC(=O)c1ccccc1`, for which the “activity, negative = inhibition” value was -0.017% [at 102 µM]. With `O=C(CS(=O)(=O)c1cccc2nsnc12)N1CCN(c2cccc(Cl)c2)CC1`, the “activity, negative = inhibition” value is 4.58%. For the compound `CN(C(=O)COC(=O)c1ccc(Br)o1)c1c(N)n(Cc2ccccc2)c(=O)[nH]c1=O`, the activity, negative = inhibition is -30.9% [at 0.501 µM].

With `O=C(CSc1ncc(CO)n1Cc1ccc(Cl)cc1)NCc1ccc(F)cc1`, the “activity, negative = inhibition” value was 4.32%.

On to `CCC1C(=O)NCCN1C(=O)c1ccc2nc(Cc3ccc(OC)cc3)oc2c1` (configuration not stated), for which the “activity, negative = inhibition” value is -13.6% [at 102 µM]. On to `Cc1ccc(S(=O)(=O)c2nc(-c3cccs3)oc2NCc2cccnc2)cc1`, for which the Potency is 25.1 µM (active). For `CN(CC(=O)NCCc1ccc(F)cc1)CC(=O)Nc1ccc(F)c(F)c1F`, the activity, negative = inhibition is -24.2% [at 102 µM].

Take `Brc1ccc(-c2csc(N/N=C/c3ccc4c(c3)OCO4)n2)cc1`: the Potency is 3.55 µM (active). Turning to `O=C(Nc1ccccn1)C1CCN(S(=O)(=O)c2ccccc2)CC1`, the “activity, negative = inhibition” value was -10.1% [at 12.7 µM]. As for `O=C(Cn1nnc(-c2ccc(CN3CCOCC3)cc2)n1)NC1CCCCC1`, the “activity, negative = inhibition” value was 10.1% [at 12.7 µM]. On the same count and under the same terms, to `COc1ccc(CCNC(=O)CCCCCNC(=O)N2CCn3c2nc2ccccc23)cc1OC` belongs 50.3% [at 102 µM]. As to `CCn1cc(CN2CCC(n3nccc3NC(=O)CCCc3ccccc3)CC2)c(C)n1`, the “activity, negative = inhibition” value was 20.1% [at 102 µM].

Regarding `CC(Oc1cc2oc(=O)c3c(c2cc1Cl)CCCC3)C(=O)NCc1ccncc1` (configuration not stated), the “activity, negative = inhibition” value is 5.02% [at 102 µM]. Consider `CCn1c(=O)c(=O)n(CC)c2cc(N3CCCCC3)c(NC(=O)c3cccc(F)c3)cc21`, for which the “activity, negative = inhibition” value is -23.6%. In the case of `COc1ccccc1-c1nnc(NC(=O)c2cccc(N3C(=O)CCC3=O)c2)o1`, the Potency was 1.41 µM (active). Regarding `O=C(O)CN1c2cccc3cccc(c23)S1(=O)=O`, the Potency is 44.7 µM (active).

Take `O=C(Nc1ccc(C(=O)NCc2ccccc2Cl)cc1)C1=CSCCO1`: the “activity, negative = inhibition” value was 13.9%.

Take `CCn1nc(C(=O)OCC(=O)N2c3ccccc3CC2C)c2ccccc2c1=O` (configuration not stated): the “activity, negative = inhibition” value was -3.26% [at 102 µM].

For `CCCCNC(=O)N1CCCC(N(C)CCc2ccc(OC)c(OC)c2)C1` (configuration not stated), the activity, negative = inhibition is 38.3% [at 102 µM].

As for `COC(=O)c1ccc(COc2ccc(/C=C/C(=O)c3ccc(OC)c(CSCC(=O)O)c3)cc2OC)cc1`, the Potency was 39.8 µM (active). Consider `CCN(CC(=O)Nc1c(F)cccc1F)C(=O)C1CCC1`, for which the “activity, negative = inhibition” value is -3.45% [at 102 µM]. Turning to `Cc1cc(SCC(=O)c2ccccc2)nc(SCC(=O)c2ccccc2)n1`, the “activity, negative = inhibition” value was 52.4% [at 102 µM]. Turning to `CN1CCN(S(=O)(=O)c2ccc(NC(=S)NC(=O)C3CC3)cc2)CC1`, the “activity, negative = inhibition” value was -24.7%.

As for `Cc1ccc(-c2cn3cc(C)ccc3n2)cc1`, the “activity, negative = inhibition” value is -0.22%. As for `N#CC1(NC(=O)COc2ccc3oc4ccccc4c3c2)CCCCC1`, the “activity, negative = inhibition” value is -2.61%. Still for that read-out and setting: to `CCOC(=O)c1c(NC(=O)C2CCN(S(=O)(=O)c3ccc(Cl)cc3)CC2)sc2c1CCCC2` belongs 21.6% [at 102 µM]. As to `CC(C)C(c1nnnn1CCc1ccccc1)N1CCN(C(=O)c2ccco2)CC1` (configuration not stated), the activity, negative = inhibition was 0.196% [at 102 µM]. Consider `CC1CC(C)CN(C(=O)COC(=O)c2ccc3ncsc3c2)C1` (configuration not stated), for which the activity, negative = inhibition is -10.9% [at 12.7 µM]. As to `COc1ccc(NC(=O)c2c(C)oc3c2CCCC3)cc1`, the activity, negative = inhibition is -13.4% [at 102 µM]. As for `Cc1ccc(CSc2nc3cccnc3n2Cc2ccc(C(=O)NC3CC3)cc2)cc1`, the “activity, negative = inhibition” value was 10.3%. As for `Cc1[nH]n(-c2cccc(Cl)c2)c(=O)c1-c1ccc(Cl)cc1`, the “activity, negative = inhibition” value was -39%. For `Cc1nnc(SCC2=C(C(=O)O)N3C(=O)C(NC(=O)Cn4nc(C)c(Cl)c4C)C3SC2)s1` (configuration not stated), the Potency was 31.6 µM (active). As to `CC1CCN(c2oc(-c3ccccc3F)nc2C#N)CC1`, the Potency is 7.94 µM (active). Consider `O=C(C1=C(O)C(=O)N(Cc2ccccc2)C1c1ccco1)c1ccco1` (configuration not stated), for which the “activity, negative = inhibition” value is 0.744% [at 12.7 µM].

As for `O=C(Cc1c(O)c2ccccc2[nH]c1=O)NCc1ccccc1`, the “activity, negative = inhibition” value is 1.62%. Take `COc1ccc(N2CCN(C(=O)CSCc3nc(-c4ccccc4Cl)oc3C)CC2)cc1`: the “activity, negative = inhibition” value is 1.56%. Consider `C=CCNc1nc(N)c([N+](=O)[O-])c(NC2CCCCC2)n1`, for which the activity, negative = inhibition was -5.17% [at 102 µM].

`COc1cccc(NC(=O)CN2CCN(CC(=O)Nc3ccccc3Cl)CC2)c1`: the Potency was 35.5 µM (active). Consider `Cc1cccc(OCC(=O)Nc2ccc(NC(=O)c3ccco3)c(C)c2)c1`, for which the activity, negative = inhibition was 0.639% [at 12.7 µM].

In the case of `O=C(CNC(=O)c1ccccc1Br)NNC(=O)c1cccs1`, the “activity, negative = inhibition” value was 7.12% [at 102 µM]. Turning to `O=C(CSc1nc2nccnc2c(=O)n1CCc1c[nH]c2ccccc12)Nc1ccccc1F`, the “activity, negative = inhibition” value is -1.63%.

Regarding `OCC[C@H]1C[C@@H](O)[C@H](O)[C@@]2(OCCc3ccccc32)O1`, the “activity, negative = inhibition” value is -2.06% [at 2.33 µM].

`CC(=O)Nc1ccc(S(=O)(=O)N2CCN(C3CCCCCCC3)CC2)cc1`: the “activity, negative = inhibition” value was 6.22%. `COCC1CCN(C(=O)C2CCC(=O)N(CC3CCCCC3)C2)CC1` (configuration not stated): the activity, negative = inhibition was 77.4% [at 102 µM].

In the case of `Cc1ccc(S(=O)(=O)N2[C@@H](c3cccc(Cl)c3)C(C(=O)O)=CC[C@H]2c2ccc(Cl)c(Cl)c2)cc1`, the “activity, negative = inhibition” value is 13.5% [at 2.33 µM]. Regarding `CC(C#N)(NC(=O)CN1CCN(S(=O)(=O)c2cc(C(F)(F)F)ccc2Cl)CC1)C1CC1` (configuration not stated), the “activity, negative = inhibition” value was -20.4% [at 102 µM]. With `Cc1cccc(NC(=O)CN2CCN(C(=O)C3CCN(C(=O)/C=C/c4ccccc4)CC3)CC2)c1C`, the activity, negative = inhibition was 14.7% [at 2.33 µM].

Consider `Cc1ccc(Cn2c(CCCNC(=O)C3CCCCC3)nc3ccccc32)cc1`, for which the “activity, negative = inhibition” value was -38.9%. As to `S=C(NNC(=S)NC1CC2C=CC1C2)NC1CC2C=CC1C2` (configuration not stated), the Potency was 2 µM (active). In the case of `c1ccc(-n2nc3ccccc3n2)cc1`, the Potency result is “inactive”.
